Experimental data: PubChem BioAssay

test: RPL19A-GFP modulators, yeast TOR pathway, confirmation, cell-based, S. cerevisiae, flow cytometry, cherry picks, mother/daughter gates (AID 2270); conditions: S. cerevisiae RPL19A-GFP strain, 3 h, measured here: mother cell gate, at 10 µM, stronger effect = lower value, 100 = same GFP as DMSO wells

Row | SMILES | GFP response vs DMSO [%]
1 | COC(=O)c1ccccc1Sc1ncnc2onc(C)c12 | 101
2 | CC(C)(C)C(=O)C(Cl)C(=O)Nc1ccccc1 (stereo not given) | 72.1
3 | O=[N+]([O-])c1ccc(S(=O)(=O)c2cccc(C(F)(F)F)c2)nc1 | 75
4 | Cc1cccn2c(=O)c(/C=C(\C#N)C(=O)NC3CCS(=O)(=O)C3)c(N3CC(C)OC(C)C3)nc12 (stereo not given) | 99.7
5 | CCc1nnc(NC(=O)c2ccc(S(=O)(=O)N(CCOC)CCOC)cc2)o1 | 96.2
6 | Cc1ccc(N(C(=O)CCCC(=O)Nc2ccccn2)C(C(=O)NC2CCCC2)c2ccc(O)cc2)cc1C (stereo not given) | 99.8
7 | COc1ccc(OC)c(C2C(C(=O)Nc3nc4ccccc4s3)=C(C)NC3=C2C(=O)CCC3)c1 (stereo not given) | 78.4
8 | O=[N+]([O-])c1ccc(-c2cn3nc(-c4ccccc4)c(-c4ccccc4)nc3n2)cc1 | 96.2
9 | COc1ccccc1OC(C)C(=O)Nc1ccccc1C(=O)NCC1CCCO1 (stereo not given) | 97.2
10 | COc1ccc(NS(=O)(=O)c2cccc3ccccc23)cc1 | 99.2
11 | O=C(c1ccc2ccccc2c1)N1CCN(c2ccc(O)cc2)CC1 | 101
12 | O=C1c2ccsc2SCCN1Cc1cccc(Cl)c1 | 95.8
13 | CCCOc1ccc(C(=O)NNC(=S)NC(=O)CC)cc1 | 117
14 | Cc1cccc(N2C(=O)c3cccc4c(N(C)CCO)ccc(c34)C2=O)c1 | 99
15 | Cc1ccc(-n2ncc(C#N)c2/N=C/N(C)C)cc1 | 103
16 | C=CCOc1ccccc1C(=O)/C=C1/C(=O)Nc2ccccc21 | 95
17 | O=c1cnnc(SCc2ccc([N+](=O)[O-])cc2)[nH]1 | 96.2
18 | Cc1ccc(S(=O)(=O)N2CCCC2C(=O)Oc2ccccc2)cc1 (stereo not given) | 99.5
19 | COCCNc1c(-c2ccc(O)cc2)nc2ccc(Cl)cn12 | 97.7
20 | O=C(Nc1nc(-c2ccc(F)cc2)cs1)c1cnccn1 | 98.1

Row | SMILES | GFP response vs DMSO [%]
21 | CS(=O)(=O)N1N=C(c2ccc3nccnc3c2)CC1c1ccccc1 (stereo not given) | 98.2
22 | O=C(NCCCSc1ccccc1)c1cc(Cl)ccc1O | 102
23 | COc1ccc(N2C(=O)CC(Sc3ncn[nH]3)C2=O)c(OC)c1 (stereo not given) | 102
24 | CN1CCSc2ccc(C(=O)Nc3cccc(F)c3)cc21 | 96.7
25 | CCN(CC)CCCN(C(=O)c1ccc(Br)cc1)c1nc(-c2ccc(OC)cc2)cs1 | 96.9
26 | O=C(Nc1nccs1)C1CCCN1S(=O)(=O)c1ccc(F)cc1 (stereo not given) | 100
27 | O=C(c1ccccc1)c1ccccc1N1C(=O)C=CC1=O | 81.2
28 | COc1ccc(N2CCN(C(=O)C3CCCN(S(=O)(=O)c4ccc(C)cc4)C3)CC2)cc1 (stereo not given) | 93.4
29 | Cc1cc(NCCCN2CCOCC2)n2nc(C)c(-c3ccc(F)cc3)c2n1 | 95.6
30 | CCC(C)(C)n1nnnc1C(c1ccc(O)c(OC)c1)N1CCc2ccccc2C1 (stereo not given) | 97.6
31 | COc1ccc(-c2csc(Nc3ncccc3C)n2)cc1 | 95.3
32 | O=S(=O)(Nc1ccc(Br)cc1)c1cccc2nonc12 | 98.3
33 | O=C(CSc1nnc(C2COc3ccccc3O2)o1)N1CCCC1 (stereo not given) | 98.7
34 | CCc1noc(C)c1C(=O)Nc1nc2ccc(OC)cc2s1 | 92.5
35 | CCc1ccc(C(=O)/C=C/c2ccc([N+](=O)[O-])o2)cc1 | 103
36 | CSc1ccc(-c2cc(=O)c3ccccc3o2)cc1 | 92.5
37 | COc1ccccc1C(=O)N1CCN(c2cccc(C(F)(F)F)c2)CC1 | 97.4
38 | COc1cc(/C=C2\N=C(c3ccccc3)OC2=O)ccc1OCc1c(C)no[n+]1[O-] | 103
39 | CC(C)C(=O)Nc1ccc(NC(=O)c2cc3ccccc3o2)cc1 | 98.6
40 | CCOC(=O)Cc1csc(NC(=O)CSc2nnc(-c3ccc(C)cc3)o2)n1 | 101
